Results as given in the supplement of paper PMC7411054.
Where a name gives a salt, the structure may show the parent alone.

How the values were obtained:
Settings in all cases: treatment time: 24 h
HepG2-ACTB-RAB5A = assay: lowest phenotypically active concentration; higher = less potent
Method in brief: (§1)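 Each of fifteen gene-edited A549, HepG2 and WPMY1 reporter lines, marked with BFP for segmentation and GFP and RFP/FusionRed, was treated in four wells at 0.3, 1, 3 or 9 µM for 24 h prior to live imaging. Normalisation of per-well live-cell features used solvent control wells. Deviation needed ≥3 of 4 wells beyond the 95th percentile of control Euclidean distances, and reproducibility needed a median replicate Pearson correlation above the 95th percentile of non-replicates. Both were required for phenotypic activity.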

HepG2-CANX-COX4 = assay: as above
Method in brief: as §1

HepG2-TP53BP1-CLTA = assay: as above
Method in brief: as §1

HepG2-TUBA1B-RELA = assay: as above
Method in brief: as §1

WPMY1-ACTB-RAB5A [1] = assay: as above
Method in brief: as §1

WPMY1-CANX-COX4 = assay: as above
Method in brief: as §1

WPMY1-GM130-SQSTM1 = assay: as above
Method in brief: as §1

WPMY1-TP53BP1-CLTA = assay: as above
Method in brief: as §1

WPMY1-TUBA1B-RELA = assay: as above
Method in brief: as §1

WPMY1-ACTB-RAB5A [2] = assay: phenotypically active (imaging signature differs from DMSO and reproducible) at any of 0.3-9 uM (binary (1 = active, 0 = inactive)); higher = active
Method in brief: as §1

Compound	lowest phenotypically active concentration (HepG2-ACTB-RAB5A) [µM]	lowest phenotypically active concentration (HepG2-CANX-COX4) [µM]	lowest phenotypically active concentration (HepG2-TP53BP1-CLTA) [µM]	lowest phenotypically active concentration (HepG2-TUBA1B-RELA) [µM]	lowest phenotypically active concentration (WPMY1-ACTB-RAB5A [1]) [µM]	lowest phenotypically active concentration (WPMY1-CANX-COX4) [µM]	lowest phenotypically active concentration (WPMY1-GM130-SQSTM1) [µM]	lowest phenotypically active concentration (WPMY1-TP53BP1-CLTA) [µM]	lowest phenotypically active concentration (WPMY1-TUBA1B-RELA) [µM]	phenotypically active (WPMY1-ACTB-RAB5A [2])
CN1CCN(c2ccc(OC(F)(F)F)c(Nc3ncc4c(n3)-c3c(c(C(N)=O)nn3CCO)CC4)c2)CC1	≤ 0.3	≤ 0.3	≤ 0.3	≤ 0.3	≤ 0.3	1	1	≤ 0.3	≤ 0.3	1 (active)
O=C(NCCCNc1nc(Nc2cccc(NC(=O)N3CCCC3)c2)ncc1I)c1cccs1	3	1	1	≤ 0.3	3	3	3	3	3	1 (active)
Cc1c(C(=O)N2CCOc3ccc(-c4ccc(N)nc4)cc3C2)ccc(S(C)(=O)=O)c1F	3	3	9	3	3	3	3	3	9	1 (active)
C[C@@H](N)[C@H]1CC[C@H](C(=O)Nc2ccncc2)CC1	3	1	1	3	1	1	1	9	1	1 (active)
COc1ccc(S(=O)(=O)N(C(C)=O)c2ccccc2/C=C/c2cc[n+]([O-])cc2)cc1	3	3	3	3	1	3	3	3	1	1 (active)
COc1cc(C(=O)NC2CCN(C)CC2)c(F)cc1Nc1ncc2c(n1)N(C1CCCC1)CC(F)(F)C(=O)N2C [TAK 960 hydrochloride]	≤ 0.3	≤ 0.3	≤ 0.3	≤ 0.3	≤ 0.3	1	≤ 0.3	≤ 0.3	≤ 0.3	1 (active)
NC(=O)Nc1sc(-c2ccc(F)cc2)cc1C(N)=O	9	3	9	9	9	9	9	9	9	1 (active)
C[C@@H]1COCCN1c1cc(C2(S(C)(=O)=O)CC2)nc(-c2cccc3[nH]ccc23)n1	≤ 0.3	1	1	1	≤ 0.3	≤ 0.3	1	1	3	1 (active)
CC[C@]1(O)C[C@@H]2CN(CCc3c([nH]c4ccccc34)[C@@](C(=O)OC)(c3cc4c(cc3OC)N(C=O)[C@H]3[C@@](O)(C(=O)OC)[C@H](OC(C)=O)[C@]5(CC)C=CCN6CC[C@]43[C@@H]65)C2)C1 [vincristine]	≤ 0.3	≤ 0.3	≤ 0.3	≤ 0.3	≤ 0.3	≤ 0.3	≤ 0.3	≤ 0.3	≤ 0.3	1 (active)
COc1cc(C)c(Sc2cnc(NC(=O)c3ccc(CNC(C)C(C)(C)C)cc3)s2)cc1C(=O)N1CCN(C(C)=O)CC1 (stereo not given)	3	3	3	3	3	3	3	3	3	1 (active)
CC[C@@H]1C(=O)N(C)c2cnc(Nc3ccc(C(=O)NC4CCN(C)CC4)cc3OC)nc2N1C1CCCC1	≤ 0.3	1	≤ 0.3	≤ 0.3	≤ 0.3	≤ 0.3	≤ 0.3	≤ 0.3	≤ 0.3	1 (active)
CN(C)C1CCN(C(=O)c2ccc(NC(=O)Nc3ccc(-c4nc(N5CCOCC5)nc(N5CCOCC5)n4)cc3)cc2)CC1	≤ 0.3	≤ 0.3	≤ 0.3	≤ 0.3	≤ 0.3	≤ 0.3	≤ 0.3	≤ 0.3	≤ 0.3	1 (active)
Cc1ccc([N+](=O)[O-])cc1S(=O)(=O)N(C)/N=C/c1cnc2ccc(Br)cn12	≤ 0.3	≤ 0.3	≤ 0.3	≤ 0.3	≤ 0.3	≤ 0.3	≤ 0.3	≤ 0.3	≤ 0.3	1 (active)
O=C1Nc2ccc(F)cc2C1=C1Nc2ccccc2C1=NO [5'-Fluoroindirubinoxime]	≤ 0.3	≤ 0.3	1	1	1	≤ 0.3	1	≤ 0.3	1	1 (active)
Nc1ncnc2c1nc(Cl)n2C1O[C@H](CO)[C@@H](O)[C@H]1O (stereo not given in full) [8-Chloroadenosine]	1	3	3	3	9	3	3	3	3	1 (active)
O=C(CCCCSc1nc(-c2ccc(-c3ccccc3)cc2)cc(=O)[nH]1)NO	≤ 0.3	≤ 0.3	≤ 0.3	≤ 0.3	≤ 0.3	≤ 0.3	≤ 0.3	≤ 0.3	≤ 0.3	1 (active)
CCN(CC)c1ccc(/C=N/NC(=O)c2ccncc2)c(O)c1	≤ 0.3	≤ 0.3	≤ 0.3	1	≤ 0.3	≤ 0.3	≤ 0.3	≤ 0.3	1	1 (active)
Cc1cc(/N=N/c2ccc(S(=O)(=O)Nc3ccccn3)cc2)c(N)cc1O	9	3	9	9	3	9	3	9	9	1 (active)

Compound	lowest phenotypically active concentration (HepG2-ACTB-RAB5A) [µM]	lowest phenotypically active concentration (HepG2-CANX-COX4) [µM]	lowest phenotypically active concentration (HepG2-TP53BP1-CLTA) [µM]	lowest phenotypically active concentration (HepG2-TUBA1B-RELA) [µM]	lowest phenotypically active concentration (WPMY1-ACTB-RAB5A [1]) [µM]	lowest phenotypically active concentration (WPMY1-CANX-COX4) [µM]	lowest phenotypically active concentration (WPMY1-GM130-SQSTM1) [µM]	lowest phenotypically active concentration (WPMY1-TP53BP1-CLTA) [µM]	lowest phenotypically active concentration (WPMY1-TUBA1B-RELA) [µM]	phenotypically active (WPMY1-ACTB-RAB5A [2])
COc1cccc(-c2cc(F)ccc2[C@H]2Cc3nc(N)nc(C)c3C(=O)N2)n1	≤ 0.3	≤ 0.3	≤ 0.3	≤ 0.3	≤ 0.3	≤ 0.3	≤ 0.3	≤ 0.3	≤ 0.3	1 (active)
Cn1cc(-c2[nH]c3cc(NC(=O)[C@H](N)C4CCCCC4)cc4c3c2C=NNC4=O)cn1	1	3	3	1	≤ 0.3	≤ 0.3	≤ 0.3	≤ 0.3	≤ 0.3	1 (active)
CN1c2ccccc2C(=O)N2CCc3c([nH]c4ccccc34)[C@H]21 [Evodiamine]	1	3	3	3	1	1	1	1	1	1 (active)
C[C@@H](Oc1cc(-n2cnc3ccc(CN4CCN(C)CC4)cc32)sc1C(N)=O)c1ccccc1C(F)(F)F	≤ 0.3	≤ 0.3	≤ 0.3	≤ 0.3	≤ 0.3	3	≤ 0.3	≤ 0.3	≤ 0.3	1 (active)
CC1=C(C(=O)Nc2cc3cn[nH]c3cc2F)C(c2ccc(C(F)(F)F)cc2)CC(=O)N1 (stereo not given)	≤ 0.3	≤ 0.3	≤ 0.3	≤ 0.3	≤ 0.3	≤ 0.3	≤ 0.3	3	≤ 0.3	1 (active)
CN1CC[C@H](c2c(O)cc(O)c3c(=O)cc(-c4ccccc4Cl)oc23)[C@H](O)C1 [Flavopiridol hydrochloride]	≤ 0.3	≤ 0.3	≤ 0.3	≤ 0.3	≤ 0.3	≤ 0.3	≤ 0.3	≤ 0.3	≤ 0.3	1 (active)
Cc1ccc(-n2nc(C(C)(C)C)cc2NC(=O)Nc2ccc(OCCN3CCOCC3)c3ccccc23)cc1	1	3	3	≤ 0.3	3	1	1	9	1	1 (active)
Nc1nccc2c1ncn2[C@@H]1C=C(CO)[C@@H](O)[C@H]1O [3-Deazaneplanocin A hydrochloride]	1	≤ 0.3	1	1	1	1	1	3	1	1 (active)
Nc1cccc(-c2cc3c(Oc4cccc(O)c4)ncnc3[nH]2)c1	1	9	3	3	3	9	9	3	9	1 (active)
COc1cc2nc(N3CCCN(C)CC3)nc(NC3CCN(Cc4ccccc4)CC3)c2cc1OC	≤ 0.3	1	1	≤ 0.3	1	1	≤ 0.3	1	1	1 (active)
Oc1cccc(-c2nc(N3CCOCC3)c3oc4ncccc4c3n2)c1 [PI 103 hydrochloride]	≤ 0.3	≤ 0.3	≤ 0.3	≤ 0.3	≤ 0.3	≤ 0.3	≤ 0.3	≤ 0.3	≤ 0.3	1 (active)
Fc1ccccc1CNCc1ccc(-c2ccnc3[nH]ccc23)cc1 [OXA 06 dihydrochloride]	1	1	1	1	1	≤ 0.3	1	9	1	1 (active)
CON(C)C(=O)N1N=C(c2cc(F)ccc2F)S[C@@]1(CCCN)c1ccccc1 [ARRY 520 trifluoroacetate]	≤ 0.3	≤ 0.3	≤ 0.3	≤ 0.3	≤ 0.3	≤ 0.3	≤ 0.3	≤ 0.3	≤ 0.3	1 (active)
COc1cc2nc(-c3cc(F)ccc3O)nc(N[C@@H]3CNC[C@H]3C(C)(C)O)c2cc1OC	1	1	1	1	1	1	1	1	1	1 (active)
Cc1cc(Nc2cc(N3CCN(C)CC3)nc(Sc3ccc(NC(=O)C4CC4)cc3)n2)[nH]n1	≤ 0.3	≤ 0.3	≤ 0.3	≤ 0.3	≤ 0.3	≤ 0.3	≤ 0.3	≤ 0.3	≤ 0.3	1 (active)
CNC(=O)c1ccccc1Sc1ccc2c(/C=C/c3ccccn3)n[nH]c2c1 [Axitinib]	3	3	3	3	9	9	3	3	3	1 (active)
O=C(O)c1ccc(Nc2ncc3c(n2)-c2ccc(Cl)cc2C(c2c(F)cccc2F)=NC3)cc1	≤ 0.3	≤ 0.3	≤ 0.3	≤ 0.3	≤ 0.3	3	9	≤ 0.3	≤ 0.3	1 (active)
